The source of these data is PubChem BioAssay (NCATS).

A number with no mark means an inactive call. Records with an inconclusive call do not appear. Calls of active or inactive are those of the source. Calls follow the shape of the dose curve; as a rule, active = well fitted curve in the direction sought with a large enough effect; inconclusive = small, poorly fitted or top-dose-only effect, or another doubt; inactive = no such curve, though single readings can be large; an effect the other way counts as inactive or inconclusive.

A short description of experiment [1]: Cell Viability - H-4-II-E (AID 543). Also: % is scaled to controls: 0 for no effect and ±100 for the full control effect; nearly all actives have a fitted effect of over 35% in size. An outline of the steps: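 Rat hepatoma H-4-II-E cells (1500/well) were plated, incubated 5 hr at 37 °C, then exposed to compounds for 40 hr at 37 °C. Cellular ATP was read by CellTiter-Glo luminescence; AC50 came from Hill-equation fits of concentration-response data.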
Experiment [2] in a line: Cell Viability - SH-SY5Y (AID 544). Also: nearly all actives have a fitted effect of over 55% in size. Also: potency is read from the fitted curve at half-maximal effect. The following applies: SH-SY5Y neuroblastoma cell viability; viability change, negative = cytotoxic: at 92.2 µM (top of the series). An outline of the steps: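 Human neuroblastoma SH-SY5Y cells (1500/well) in complete medium were exposed to compounds for 40 hr at 37 °C; intracellular ATP was then quantified by CellTiter-Glo luminescence after 20 min at room temperature. AC50 came from Hill-equation concentration-response fits.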

A short description of experiment [3]: Cell Viability - Renal Proximal Tubule (AID 545). Also: nearly all actives have a fitted effect of over 40% in size. An outline of the steps:
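Primary rat renal proximal tubule cells (1000/well) were treated with compounds for 40 hr at 37 °C in complete medium. Intracellular ATP was measured by CellTiter-Glo luminescence, and AC50 values came from Hill-equation fits of concentration-response data.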

Experiment [4] can be described thus: Cell Viability - Mesenchymal (AID 546).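 Also: cells exposed to compound for 40 hours before reading.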 An outline of the steps: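 Normal human renal glomerulus-derived kidney mesenchymal cells, 1000 per well in complete medium, were treated with compounds for 40 hr at 37 °C. Viability was read as intracellular ATP by CellTiter-Glo luminescence; AC50 values came from Hill-equation fits of qHTS concentration-response data.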

The nature of experiment [5]: Cellular Toxicity (caspase-3) HepG2 (AID 654).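 Also: cells exposed to compound for 16 hours before reading; 0% = DMSO alone and 100% = caspase signal from 100 µM tamoxifen.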 The procedure, abridged:
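HepG2 cells (1500/well) in complete medium were treated with compounds for 16 hr at 37 °C. Caspase-3/7 activity was then read as luminescence from peptide-aminoluciferin cleavage. AC50 came from Hill fits, normalized to DMSO and 100 uM tamoxifen.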

Experiment [6] is described as follows: Cellular Toxicity (caspase-3) Jurkat (AID 655).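 Also: cells exposed to compound for 16 h at 37 °C before reading.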 The following applies: Jurkat caspase-3 activation, luminescence; caspase-3 activation: at 92.2 µM (top of the series), DMSO = 0%, tamoxifen = 100%. An outline of the steps:
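Jurkat cells (5000/well) in complete medium were treated with compounds for 16 hr at 37 °C, then Caspase-Glo 3/7 luminescence was read after 20 min at room temperature. Data normalized to DMSO (basal) and 100 uM tamoxifen (100%); AC50 from Hill fit.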

Experiment [7] in a line: Cellular Toxicity (caspase-3) HUV-EC-C (AID 656). The procedure, abridged:
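HUV-EC-C endothelial cells, 1000/well, were pre-incubated 5 hr at 37°C, then exposed to compounds for 16 hr at 37°C. Caspase-Glo 3/7 luminescence was read after 20 min at room temperature. AC50 came from Hill fits, normalized to DMSO and 100 uM tamoxifen.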

The nature of experiment [8]: Cellular Toxicity (caspase-3) SHSY5Y (AID 657). An outline of the steps:
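SH-SY5Y human neuroblastoma cells (1500/well) were treated with compounds for 16 h at 37 °C, then Caspase-Glo 3/7 luminescence was read after 1 h at room temperature. Data normalized to DMSO and 10 uM staurosporine; AC50 from Hill fits.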

Experiment [9] can be described thus: Cellular Toxicity (caspase-3) MRC-5 (AID 659).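 Also: 0% = DMSO basal and 100% = 10 µM staurosporine.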 The procedure, abridged: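 Luminescence from caspase-cleaved aminoluciferin substrate (Caspase-Glo 3/7, 1 hr RT) reports caspase 3/7 activity in MRC-5 lung fibroblasts after 16 hr compound exposure. Normalized to DMSO basal and 10 uM staurosporine as 100%; AC50 from Hill fits.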
Experiment [10] is described as follows: Cellular Toxicity (caspase-3) Mesangial (AID 660).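 Also: cells exposed to compound for 16 h before the caspase read.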 The following applies: mesangial cells, normalized: DMSO 0%, 100 µM tamoxifen 100%; at 91.7 µM (top of the series). The procedure, abridged: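 Human renal glomerular mesangial cells (1000/well) were treated with compounds for 16 h at 37 °C in complete medium, then caspase 3/7 activity was read by Caspase-Glo luminescence. Data were normalized to DMSO and 100 uM tamoxifen; AC50 from Hill fits.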

Experiment [11] can be described thus: Cellular Toxicity (caspase-3) SK-N-SH (AID 661).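 Also: 0% = DMSO basal and 100% = 10 µM staurosporine.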 An outline of the steps:
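SK-N-SH human neuroblastoma cells (1500/well) were treated with compounds for 16 hr at 37 °C in complete medium; caspase 3/7 activity was read by Caspase-Glo luminescence. AC50 came from Hill fits of data normalized to DMSO and 10 uM staurosporine.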

The nature of experiment [12]: Cellular Toxicity (caspase-3) H-4-II-E (AID 663).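 Also: cells exposed to compound for 16 hr before readout.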 Conditions: H-4-II-E rat hepatoma, scaled: DMSO 0%, 100 µM tamoxifen 100%; at 92.2 µM (top of the series). An outline of the steps:
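Luminescence from caspase-cleaved aminoluciferin substrate, read 20 min after reagent addition, reports caspase 3/7 activation in rat H-4-II-E cells after 16 hr compound exposure. Normalized to DMSO (basal) and 100 uM tamoxifen (100%); AC50 from Hill fits.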

The nature of experiment [13]: Cellular Toxicity (caspase-3) Hek293 (AID 664).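 Also: cells exposed to compound for 16 h at 37 °C before readout.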 The following applies: HEK293 caspase-3 activation, DMSO = 0%, 100 µM tamoxifen = 100%; at 92.2 µM (top of the series). An outline of the steps:
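HEK293 cells were exposed to compounds in complete medium for 16 hr at 37 °C, then caspase-3/7 activity was read by Caspase-Glo 3/7 luminescence after 20 min at room temperature. Data normalized to DMSO and 100 uM tamoxifen; AC50 from Hill fits.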

Experiment [14] can be described thus: Cellular Toxicity (caspase-3) N2a (AID 665).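 Also: compound exposure lasted 16 h at 37 °C before readout.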 The procedure, abridged:
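Mouse N2a neuroblastoma cells (1500/well) were treated with compounds for 16 h at 37 °C, then caspase-3/7 activity was read by Caspase-Glo luminescence after 1 h at room temperature. Data were normalized to DMSO and 10 uM staurosporine; AC50 from Hill fits.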

Experiment [15] can be described thus: Cellular Toxicity (caspase-3) NIH 3T3 (AID 666).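 Also: 0% = DMSO basal and 100% = 100 µM tamoxifen stimulation.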 An outline of the steps: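 Mouse NIH 3T3 fibroblasts (1000 cells/well) were treated with compound for 16 hr at 37°C in complete medium; caspase-3/7 activity was read by Caspase-Glo luminescence. Normalized to DMSO and 100 uM tamoxifen; AC50 from Hill fits.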
Experiment [16] is described as follows: Cellular Toxicity (caspase-3) Renal Proximal Tubule (AID 667).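 Also: cells exposed to compound for 16 hours at 37 °C before detection; 0% = DMSO basal and 100% = 10 µM staurosporine.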 The following applies: Potency: caspase-3 activation. The procedure, abridged: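 Primary rat proximal tubule cells, 1000/well, 5 h plating at 37 °C, then compound 16 h at 37 °C. Caspase-Glo 3/7 reagent, 1 h RT, luminescence. Normalized to DMSO (basal) and 10 uM staurosporine (100%); Hill-fit AC50.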

For experiment [17], the target named is Cytochrome P450 3A4 (Homo sapiens) (UniProt P08684). The experiment in a line: qHTS Assay for Inhibitors and Substrates of Cytochrome P450 3A4 (AID 884). Also: % is scaled to controls: 0 for no effect and ±100 for the full control effect; nearly all actives have a fitted effect of over 50% in size. An outline of the steps:
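20 nM human CYP3A4 with 25 uM Luciferin-PPXE (at KM) in 200 mM KPO4, preincubated 10 min with compound; NADPH regeneration started a 60 min RT reaction. Luciferin detected by luminescence, normalized to 57 uM ketoconazole as full inhibition.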

The nature of experiment [18]: Cell Viability - LYMP2-001 (AID 921).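 Also: 0% = DMSO only and full inhibition = tetraoctylammonium bromide control wells; nearly all actives have a fitted effect of over 70% in size.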 An outline of the steps:
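Human lymphoblastoid cells (Coriell), 2500 per well, were preincubated 5 hr at 37 C, then exposed to compounds in complete medium for 24 hr at 37 C. Cellular ATP was read by CellTiter-Glo luminescence; AC50 from Hill fits of concentration-response data.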

The nature of experiment [19]: Cellular Toxicity (caspase-3) BJ (AID 658).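 Also: 0% = DMSO basal and 100% = 10 µM staurosporine.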 An outline of the steps:
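Luminescent aminoluciferin-substrate cleavage reports caspase 3/7 activity in normal human BJ fibroblasts after 16 hr compound exposure at 37 °C. Normalized to DMSO (basal) and 10 uM staurosporine (100%); AC50 from Hill fit of concentration-response.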

Chain of Cytochrome P450 3A4 (Homo sapiens) (P08684 whole entry, looked up): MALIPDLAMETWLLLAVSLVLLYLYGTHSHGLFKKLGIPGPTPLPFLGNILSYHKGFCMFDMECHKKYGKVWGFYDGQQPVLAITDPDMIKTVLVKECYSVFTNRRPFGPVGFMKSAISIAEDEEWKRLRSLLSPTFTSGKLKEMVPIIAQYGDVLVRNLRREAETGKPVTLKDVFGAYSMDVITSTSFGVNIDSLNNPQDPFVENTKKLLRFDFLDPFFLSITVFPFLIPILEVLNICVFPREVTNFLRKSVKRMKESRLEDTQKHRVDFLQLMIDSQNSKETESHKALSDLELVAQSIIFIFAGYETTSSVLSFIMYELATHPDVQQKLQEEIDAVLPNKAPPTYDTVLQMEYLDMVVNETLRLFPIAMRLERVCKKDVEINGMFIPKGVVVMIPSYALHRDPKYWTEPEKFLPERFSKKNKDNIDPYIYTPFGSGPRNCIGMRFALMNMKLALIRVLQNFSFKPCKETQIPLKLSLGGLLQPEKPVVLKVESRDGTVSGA

As to `O=C(O)c1ccc(Cl)c(Cl)c1`, the Potency entry in experiment [1], in experiment [2], in [3], in experiment [4], in experiment [5] and in [16] was “inactive” in each case. The Potency result in experiment [17] and in experiment [18] was “inactive” in each case. The caspase-3 activation was -1.55% in experiment [6], -0.246% in experiment [10], -0.517% in [12] and 0.484% in experiment [13]. Moreover, the compound was classed as inactive in experiment [7], in [8], in experiment [9], in experiment [11], in experiment [14] and in experiment [15].
Take `[O-]/[N+](=N\O)c1ccccc1`: the Potency entry in [1], in [2], in experiment [3], in [4], in experiment [5] and in [16] was “inactive” in each case. In [18], the Potency result is “inactive”. Moreover, the caspase-3 activation in experiment [6] is -1.18%; in [10], -1.07%; in experiment [12], -1.1%; in experiment [13], 2.95%. Moreover, the outcome in experiment [7], in experiment [8], in [19], in experiment [11], in experiment [14] and in experiment [15] was inactive.
For `CCCCC(=O)N(C)C`, the Potency entry in [1], in experiment [2], in [3], in [4], in experiment [5] and in [16] was “inactive” throughout. In addition, the Potency result in [17] and in experiment [18] was “inactive” in each case. Also, the caspase-3 activation in experiment [6] is -0.841%; in experiment [10], 0.37%; in experiment [12] it was -1.29%; in [13], 1.13%. In addition, the compound was called inactive in experiment [7], in experiment [8], in experiment [19], in [11], in experiment [14] and in experiment [15].
For `CC(=O)OCc1ccco1`, the Potency entry in experiment [1], in [3], in experiment [4], in experiment [5], in experiment [16] and in experiment [17] was “inactive” each time. Further, in experiment [18], the Potency entry is “inactive”. Besides, the Potency in experiment [2] is 31.6 µM (active). Also, the caspase-3 activation in [6] is 13.6%; in experiment [10] it was -0.525%; in [12], -0.245%; in experiment [13], -4.85%. The compound was called inactive in [8], in experiment [19], in [9], in [11], in experiment [14] and in experiment [15].
For `C1COC1`, the Potency entry in [1], in experiment [2], in [3], in [4], in experiment [5] and in [16] was “inactive” each time. For the same compound, the Potency entry in experiment [17] and in experiment [18] was “inactive” in each case. The caspase-3 activation in experiment [6] is -0.0782%; in experiment [10], 0.626%; in experiment [12], 1.05%; in experiment [13], -1.66%. Besides, the call in [8], in experiment [19], in experiment [11], in [14] and in [15] was inactive.
Regarding `COCCOC(=O)c1ccccc1C(=O)OCCOC`, the Potency result in [1], in experiment [2], in experiment [3], in experiment [4], in experiment [5] and in experiment [16] was “inactive” throughout. For the same compound, the Potency entry in experiment [17] and in [18] was “inactive” throughout. In addition, the call in experiment [7], in experiment [8], in experiment [19], in experiment [9], in [11] and in experiment [14] was inactive. In [15], the result was inactive. Further, the caspase-3 activation is 1.04% in experiment [10], 0.176% in experiment [12] and 0.308% in experiment [13].
Turning to `CC(=O)c1ccc([N+](=O)[O-])cc1`, the Potency result in [1], in [2], in [3], in experiment [4], in experiment [5] and in experiment [16] was “inactive” each time. For the same compound, the Potency entry in [17] and in experiment [18] was “inactive” each time. Besides, the result in experiment [7], in experiment [8], in experiment [19], in [9], in experiment [11] and in experiment [14] was inactive. The compound was called inactive in experiment [15]. Moreover, the results for the caspase-3 activation in [10], in experiment [12] and in experiment [13] were -0.175%, 0.949% and -0.704%, respectively.
